In PubChem BioAssay (NCI):
Where “and” joins values, the source holds several entries; their conditions need not be identical. Equal values may be shown once. The panel holds about 79,000 compounds, 15% with a hit somewhere; the sample as a whole holds those more often. A number with no mark means an inactive call. Calls of active or inactive are those of the source. Cut-off read from the data, not from the text of the source: active = growth inhibition above about 70%; inactive = the rest.

Key:
[1] = NCI Yeast Anticancer Drug Screen. Data for the rad50 strain (AID 155);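 note: 0% = growth of vehicle-only cultures of the same strain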; details: S. cerevisiae rad50 strain growth inhibition, stronger effect = higher value
Procedure, shortened: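 Growth of the mutant yeast was measured after compound exposure and referenced to vehicle-treated cultures.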

[2] = NCI Yeast Anticancer Drug Screen. Data for the sgs1 mgt1 strain (AID 161);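 note: 0% = growth of cultures given vehicle only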; details: S. cerevisiae sgs1 mgt1 strain, stronger effect = higher value
Procedure, shortened: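 Read-out: growth inhibition vs vehicle controls. Cells: mutant yeast strain deficient in DNA damage repair.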

[3] = NCI Yeast Anticancer Drug Screen. Data for the cln2 rad14 strain (AID 165);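 note: 0% = growth equal to vehicle treated cultures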; details: S. cerevisiae cln2 rad14 strain, stronger effect = higher value
Procedure, shortened: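 cln2 rad14 yeast strain; compound exposure; growth inhibition read vs vehicle controls.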

[4] = NCI Yeast Anticancer Drug Screen. Data for the bub3 strain (AID 167); details: S. cerevisiae bub3 mutant strain, stronger effect = higher value
Procedure, shortened: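 Whole-cell yeast assay. The mutant strain was incubated with compounds, and growth inhibition was determined by comparison with vehicle-treated cells.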

[5] = NCI Yeast Anticancer Drug Screen. Data for the mlh1 rad18 strain (AID 175); details: S. cerevisiae mlh1 rad18 strain growth inhibition, stronger effect = higher value
Procedure, shortened: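 Yeast w/ defined DNA-repair lesions; compound exposure; growth vs vehicle controls → % inhibition.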

[6] = NCI Yeast Anticancer Drug Screen. Data for the mec2-1 strain (AID 157); details: S. cerevisiae mec2-1 strain, stronger effect = higher value
Procedure, shortened: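 Yeast mec2-1 mutant treated with compound. Readout: growth inhibition vs vehicle controls.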

[7] = at 5.0 µM (retest, dose inferred, filed as 0.5)
[8] = at 50.0 µM (retest, dose inferred, filed as 5.0)

With CCCCCCCCCCS(=O)(=O)Nc1ccc(C(=O)NN)cc1 the growth inhibition [1, 7] was 60%, the growth inhibition [1, 8] was 83% (active) and the growth inhibition ([1]; at 50.0 µM) was 92.6% (active). The growth inhibition [2, 7] was 42%, the growth inhibition [2, 8] was 82% (active) and the growth inhibition ([2]; at 50.0 µM) was 89.5% (active). The growth inhibition [3, 7] was 54%, the growth inhibition [3, 8] was 80% (active) and the growth inhibition ([3]; at 50.0 µM) was 91% (active). The growth inhibition [4, 7] was 48%, the growth inhibition [4, 8] was 82% (active) and the growth inhibition ([4]; at 50.0 µM) was 79% (active). The growth inhibition [5, 7] was 69%, the growth inhibition [5, 8] was 87% (active) and the growth inhibition ([5]; at 50.0 µM) was 92.7% (active).
For Cc1ccc(O)c(Cc2ccc(Cl)cc2)c1, the growth inhibition [6, 7] was -54%, the growth inhibition [6, 8] was 99% (active) and the growth inhibition ([6]; at 50.0 µM) was 99.8% (active). The growth inhibition [2, 7] was -56%, the growth inhibition [2, 8] was 99% (active) and the growth inhibition ([2]; at 50.0 µM) was 64.3%. The growth inhibition [3, 7] was -80%, the growth inhibition [3, 8] was 99% (active) and the growth inhibition ([3]; at 50.0 µM) was 99.5% (active). For the same compound, the growth inhibition [4, 7] was -76%, the growth inhibition [4, 8] was 98% (active) and the growth inhibition ([4]; at 50.0 µM) was 99.6% (active). For the same compound, the growth inhibition [5, 7] was -119%, the growth inhibition [5, 8] was 96% (active) and the growth inhibition ([5]; at 50.0 µM) was 99.6% (active).
c1ccc(Cn2nnnc2-c2ccccc2)cc1 gave a growth inhibition [1, 7] of -151%, a growth inhibition [1, 8] of -125% and a growth inhibition ([1]; at 50.0 µM) of 23.8%. For the same compound, the growth inhibition [6, 7] was -53%, the growth inhibition [6, 8] was -43% and the growth inhibition ([6]; at 50.0 µM) was 43.5%. It also gave a growth inhibition [2, 7] of -66%, a growth inhibition [2, 8] of -61% and a growth inhibition ([2]; at 50.0 µM) of 1.75%. The growth inhibition [4, 7] was -70%, the growth inhibition [4, 8] was -57% and the growth inhibition ([4]; at 50.0 µM) was 5.45%. The growth inhibition [5, 7] was -147%, the growth inhibition [5, 8] was -89% and the growth inhibition ([5]; at 50.0 µM) was 14.3%.
For CN(Nc1ccc(Cl)cc1)c1ccc(Cl)cc1, the growth inhibition [1, 7] was 1%, the growth inhibition [1, 8] was 95% (active) and the growth inhibition ([1]; at 50.0 µM) was 73.2% (active). For the same compound, the growth inhibition [6, 7] was 12%, the growth inhibition [6, 8] was 98% (active) and the growth inhibition ([6]; at 50.0 µM) was 64%. The growth inhibition [2, 7] was 0%, the growth inhibition [2, 8] was 97% (active) and the growth inhibition ([2]; at 50.0 µM) was 79.2% (active). The growth inhibition [4, 7] was 9%, the growth inhibition [4, 8] was 97% (active) and the growth inhibition ([4]; at 50.0 µM) was 77% (active). The growth inhibition [5, 7] was -9%, the growth inhibition [5, 8] was 96% (active) and the growth inhibition ([5]; at 50.0 µM) was 75.3% (active).
With CCC(=S)N(C)O the growth inhibition [1, 7] was 95% (active), the growth inhibition [1, 8] was 96% (active) and the growth inhibition ([1]; at 50.0 µM) was 66.5%. For the same compound, the growth inhibition [6, 7] was 99% (active), the growth inhibition [6, 8] was 98% (active) and the growth inhibition ([6]; at 50.0 µM) was 50.9%. For the same compound, the growth inhibition [2, 7] was 100% (active), the growth inhibition [2, 8] was 98% (active) and the growth inhibition ([2]; at 50.0 µM) was 69%. For the same compound, the growth inhibition [4, 7] was 100% (active), the growth inhibition [4, 8] was 97% (active) and the growth inhibition ([4]; at 50.0 µM) was 52%. For the same compound, the growth inhibition [5, 7] was 98% (active), the growth inhibition [5, 8] was 97% (active) and the growth inhibition ([5]; at 50.0 µM) was 86.2% (active).
For O=C(Nc1c(Cl)cccc1Cl)Oc1c(Br)cc(Br)cc1Br, the growth inhibition [6, 7] was 66%, the growth inhibition [6, 8] was 94% (active) and the growth inhibition ([6]; at 50.0 µM) was 93% (active). The growth inhibition [2, 7] was 27%, the growth inhibition [2, 8] was 98% (active) and the growth inhibition ([2]; at 50.0 µM) was 93.2% (active). For the same compound, the growth inhibition [3, 7] was 25%, the growth inhibition [3, 8] was 100% (active) and the growth inhibition ([3]; at 50.0 µM) was 92.2% (active). The growth inhibition [4, 7] was 58%, the growth inhibition [4, 8] was 93% (active) and the growth inhibition ([4]; at 50.0 µM) was 91% (active). For the same compound, the growth inhibition [5, 7] was 64%, the growth inhibition [5, 8] was 98% (active) and the growth inhibition ([5]; at 50.0 µM) was 90.1% (active).
In the case of COC1=CC(=O)c2c(O)c3c(c(O)c2C1=O)OC1(Oc2c(cc4cc(C)oc(=O)c4c2O)CC1O)C3O (stereo not drawn), the growth inhibition [1, 7] is reported as 96% (active), the growth inhibition [1, 8] is reported as 97% (active) and the growth inhibition ([1]; at 50.0 µM) is reported as 91.1% (active). For the same compound, the growth inhibition [6, 7] was 98% (active), the growth inhibition [6, 8] was 99% (active) and the growth inhibition ([6]; at 50.0 µM) was 92.5% (active). For the same compound, the growth inhibition [2, 7] was 97% (active), the growth inhibition [2, 8] was 98% (active) and the growth inhibition ([2]; at 50.0 µM) was 92.8% (active). For the same compound, the growth inhibition [4, 7] was 99% (active), the growth inhibition [4, 8] was 99% (active) and the growth inhibition ([4]; at 50.0 µM) was 91% (active). The growth inhibition [5, 7] was 97% (active), the growth inhibition [5, 8] was 98% (active) and the growth inhibition ([5]; at 50.0 µM) was 91% (active).
For CCCCOc1ccc(CN2CCOC2=O)cc1, the growth inhibition [6, 7] was 7%, the growth inhibition [6, 8] was 12% and the growth inhibition ([6]; at 50.0 µM) was 17.8%. It also gave a growth inhibition [2, 7] of 4%, a growth inhibition [2, 8] of 4% and a growth inhibition ([2]; at 50.0 µM) of 10.6%. It also gave a growth inhibition [3, 7] of 5%, a growth inhibition [3, 8] of 9% and a growth inhibition ([3]; at 50.0 µM) of 28.3%. For the same compound, the growth inhibition [4, 7] was 7%, the growth inhibition [4, 8] was 7% and the growth inhibition ([4]; at 50.0 µM) was 6.3%. For the same compound, the growth inhibition [5, 7] was 0%, the growth inhibition [5, 8] was 3% and the growth inhibition ([5]; at 50.0 µM) was 55.4%.
In the case of OCC(O)C(O)C(O)C(O)C(SCc1ccccc1)SCc1ccccc1 (stereo not drawn), the growth inhibition ([1]; at 50.0 µM) is reported as 9.5% and -3.9% and -5.4%, the growth inhibition ([6]; at 50.0 µM) is reported as -1.5% and -0.6% and 8.55% and the growth inhibition ([2]; at 50.0 µM) is reported as 6.25% and -7.1% and 8.7%. The growth inhibition ([3]; at 50.0 µM) was -9.4% and -3.35% and -11.2%, the growth inhibition ([4]; at 50.0 µM) was -3.7% and -7.25% and 2.05% and the growth inhibition ([5]; at 50.0 µM) was 10.1% and 3.6% and 10.6%.
For CCN(CC)c1c(C(=O)/C=C/c2ccc(OC)cc2)c(-c2ccccc2)nn(C)c1=O, the growth inhibition [6, 7] was 8%, the growth inhibition [6, 8] was 8% and the growth inhibition ([6]; at 50.0 µM) was 72.5% (active). It also gave a growth inhibition [2, 7] of 5%, a growth inhibition [2, 8] of 5% and a growth inhibition ([2]; at 50.0 µM) of 69%. The growth inhibition [3, 7] was 9%, the growth inhibition [3, 8] was 9% and the growth inhibition ([3]; at 50.0 µM) was 77% (active). The growth inhibition [4, 7] was -4%, the growth inhibition [4, 8] was -4% and the growth inhibition ([4]; at 50.0 µM) was 71.3% (active). For the same compound, the growth inhibition [5, 7] was 8%, the growth inhibition [5, 8] was 8% and the growth inhibition ([5]; at 50.0 µM) was 70.2% (active).
In the case of Fc1ccc(NC(=S)SCc2ccc(Cl)cc2)c(F)c1, the growth inhibition [1, 7] is reported as 19%, the growth inhibition [1, 8] is reported as 99% (active) and the growth inhibition ([1]; at 50.0 µM) is reported as 99.3% (active). For the same compound, the growth inhibition [2, 7] was 13%, the growth inhibition [2, 8] was 99% (active) and the growth inhibition ([2]; at 50.0 µM) was 99.5% (active). For the same compound, the growth inhibition [3, 7] was -2%, the growth inhibition [3, 8] was 99% (active) and the growth inhibition ([3]; at 50.0 µM) was 99.4% (active). The growth inhibition [4, 7] was 19%, the growth inhibition [4, 8] was 98% (active) and the growth inhibition ([4]; at 50.0 µM) was 99.5% (active). For the same compound, the growth inhibition [5, 7] was 7%, the growth inhibition [5, 8] was 98% (active) and the growth inhibition ([5]; at 50.0 µM) was 99.5% (active).
In the case of Nc1ccc(-c2ccc(N)cc2S(=O)(=O)O)c(S(=O)(=O)O)c1, the growth inhibition [1, 7] is reported as 2%, the growth inhibition [1, 8] is reported as 0% and the growth inhibition ([1]; at 50.0 µM) is reported as -27.6%. It also gave a growth inhibition [2, 7] of -1%, a growth inhibition [2, 8] of -1% and a growth inhibition ([2]; at 50.0 µM) of -5.9%. For the same compound, the growth inhibition [3, 7] was -2%, the growth inhibition [3, 8] was -5% and the growth inhibition ([3]; at 50.0 µM) was 23.4%. It also gave a growth inhibition [5, 7] of -7%, a growth inhibition [5, 8] of -4% and a growth inhibition ([5]; at 50.0 µM) of -38.7%.
In the case of CCCCC(CC)COP(=O)(OCC(CC)CCCC)OCC(CC)CCCC (stereo not drawn), the growth inhibition [1, 7] is reported as 0%, the growth inhibition [1, 8] is reported as 7% and the growth inhibition ([1]; at 50.0 µM) is reported as 15.8%. The growth inhibition [2, 7] was 9%, the growth inhibition [2, 8] was 18% and the growth inhibition ([2]; at 50.0 µM) was -2.85%. The growth inhibition [3, 7] was 0%, the growth inhibition [3, 8] was -3% and the growth inhibition ([3]; at 50.0 µM) was 0.85%. It also gave a growth inhibition [4, 7] of -5%, a growth inhibition [4, 8] of -11% and a growth inhibition ([4]; at 50.0 µM) of -6.75%. The growth inhibition [5, 7] was -4%, the growth inhibition [5, 8] was -12% and the growth inhibition ([5]; at 50.0 µM) was 29.1%.
O=C1NC(=O)C(c2ccccc2)(c2ccccc2)C2CC3c4[nH]c5ccccc5c4CCN3CC12 (stereo not drawn) gave a growth inhibition [6, 7] of 6%, a growth inhibition [6, 8] of 63% and a growth inhibition ([6]; at 50.0 µM) of 59.1%. It also gave a growth inhibition [2, 7] of 5%, a growth inhibition [2, 8] of 65% and a growth inhibition ([2]; at 50.0 µM) of 56%. The growth inhibition [3, 7] was 6%, the growth inhibition [3, 8] was 66% and the growth inhibition ([3]; at 50.0 µM) was 46.6%. For the same compound, the growth inhibition [4, 7] was 6%, the growth inhibition [4, 8] was 51% and the growth inhibition ([4]; at 50.0 µM) was 37.5%. For the same compound, the growth inhibition [5, 7] was 1%, the growth inhibition [5, 8] was 60% and the growth inhibition ([5]; at 50.0 µM) was 73.8% (active).
